Activity calls are given as the source filed them. How the source made its calls: active means hit-call score of the fitted dose curve at least 0.9, where 1 is the maximum; inactive means score below 0.9.
Key:
Details in all cases: mRNA level, 48 h; actives raise or lower the signal
[1] = read-out: Cyclin Dependent Kinase Inhibitor 1A (CDKN1A), CDKN1A (gene 1026); experiment: LTEA_HepaRG_CDKN1A: Life Technologies and Expression Analysis (LTEA) Assay for Cyclin Dependent Kinase Inhibitor 1A (CDKN1A) using HepaRG (AID 2283450)
Outline: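 Read-out is CDKN1A mRNA by TaqMan qRT-PCR, normalized to three housekeeping genes and fitted in both directions against the DMSO baseline. Human HepaRG cells were treated 48 h with test chemicals up to 100 uM in half-log steps, 0.5% DMSO.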

[2] = read-out: Cyclin D1 (CCND1), CCND1 (gene 595); experiment: LTEA_HepaRG_CCND1: Life Technologies and Expression Analysis (LTEA) Assay for Cyclin D1 (CCND1) using HepaRG (AID 2283451)
Outline: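 HepaRG plated 48 h, medium switched to serum-free induction medium, chemicals added in duplicate (top 100 uM, half-log steps, 0.5% DMSO) for 48 h, cells lysed, RNA measured by TaqMan qRT-PCR.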

[3] = read-out: catalase (CAT), CAT (gene 847); experiment: LTEA_HepaRG_CAT: Life Technologies and Expression Analysis (LTEA) Assay for catalase (CAT) using HepaRG (AID 2283452)
Outline: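 HepaRG cells in serum-free induction medium, 0.5% DMSO vehicle, exposed 48 h in duplicate over 8 half-log concentrations from 100 uM. CAT mRNA measured by qRT-PCR, normalized to ACTB, GAPDH, POLR2A; bidirectional fit versus DMSO.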

[4] = read-out: flavin-containing dimethylaniline monooxygenases 3 (FMO3), FMO3 (gene 2328); experiment: LTEA_HepaRG_FMO3: Life Technologies and Expression Analysis (LTEA) Assay for flavin-containing dimethylaniline monooxygenases 3 (FMO3) using HepaRG (AID 2283453)
Outline: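 Eight-point concentration-response in serum-free HepaRG cultures (top 100 uM, 0.5% DMSO, 48 h). Read-out: FMO3 mRNA level normalized to three endogenous control genes, fitted bidirectionally versus vehicle.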

[5] = read-out: Cytochrome P450 (CYP1A1), CYP1A1 (gene 1543); experiment: LTEA_HepaRG_CYP1A1: Life Technologies and Expression Analysis (LTEA) Assay for Cytochrome P450 (CYP1A1) using HepaRG (AID 2283454)
Outline: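 HepaRG, 48 h post-plating switched to serum-free induction medium; 8-pt conc-response (top 100 uM, half-log, 0.5% DMSO), duplicates, 48 h. Lysis in RLT, TaqMan qRT-PCR for CYP1A1; gain or loss vs DMSO.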

[6] = read-out: CFLAR gene, CFLAR (gene 8837); experiment: LTEA_HepaRG_CFLAR: Life Technologies and Expression Analysis (LTEA) Assay for CFLAR gene using HepaRG (AID 2283455)
Outline: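 qRT-PCR read-out (Fluidigm/TaqMan) of CFLAR mRNA, normalized to three housekeeping genes, in differentiated human HepaRG cells after 48 h chemical exposure; 8-point half-log series from 100 uM in 0.5% DMSO; bidirectional curve fitting versus DMSO.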

[7] = read-out: Forkhead box O1 (FOXO1), FOXO1 (gene 2308); experiment: LTEA_HepaRG_FOXO1: Life Technologies and Expression Analysis (LTEA) Assay for Forkhead box O1 (FOXO1) using HepaRG (AID 2283456)
Outline: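 HepaRG, 48 h exposure, 8-pt half-log series from 100 uM in 0.5% DMSO, duplicates; Fluidigm qRT-PCR mRNA, housekeeping-normalised; bidirectional fit vs DMSO baseline.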

[8] = read-out: growth arrest and DNA damage 45 (GADD45A), GADD45A (gene 1647); experiment: LTEA_HepaRG_GADD45A: Life Technologies and Expression Analysis (LTEA) Assay for growth arrest and DNA damage 45 (GADD45A) using HepaRG (AID 2283458)
Outline: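 Eight-point concentration-response in HepaRG cells: 48 h chemical exposure, 0.5% DMSO vehicle, top dose 100 uM. Normalized qRT-PCR mRNA readout with bidirectional fitting relative to DMSO.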

[9] = read-out: Forkhead box O3 (FOXO3), FOXO3 (gene 2309); experiment: LTEA_HepaRG_FOXO3: Life Technologies and Expression Analysis (LTEA) Assay for Forkhead box O3 (FOXO3) using HepaRG (AID 2283459)
Outline: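 qRT-PCR readout of FOXO3 transcript, normalized to three housekeeping genes (ACTB, GAPDH, POLR2A); gain or loss fitted against 0.5% DMSO vehicle. HepaRG cells, 48 h chemical exposure, 8-point half-log series, top 100 uM.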

[10] = read-out: ABC Transporter (ABCB1), ABCB1 (gene 5243); experiment: LTEA_HepaRG_ABCB1: Life Technologies and Expression Analysis (LTEA) Assay for ABC Transporter (ABCB1) using HepaRG (AID 2283460)
Outline: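 HepaRG, 48 h exposure, 8-pt half-log series from 100 uM, 0.5% DMSO vehicle, duplicates. Readout: ABCB1 transcript by Fluidigm TaqMan qRT-PCR, housekeeping-normalized; bidirectional curve fit vs DMSO baseline.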

[11] = read-out: growth arrest and DNA damage 45 (GADD45B), GADD45B (gene 4616); experiment: LTEA_HepaRG_GADD45B: Life Technologies and Expression Analysis (LTEA) Assay for growth arrest and DNA damage 45 (GADD45B) using HepaRG (AID 2283461)
Outline: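 HepaRG, ~100,000 cells/well, 48 h plating; serum-free induction medium; cpd 100 uM top, half-log x8, 0.5% DMSO, duplicate, 48 h; lysis in RLT, RNA isolation, qRT-PCR; norm ACTB/GAPDH/POLR2A; bidirectional fit vs DMSO.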

[12] = read-out: ABC Transporter (ABCC3), ABCC3 (gene 8714); experiment: LTEA_HepaRG_ABCC3: Life Technologies and Expression Analysis (LTEA) Assay for ABC Transporter (ABCC3) using HepaRG (AID 2283462)
Outline: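 Human HepaRG, 48 h dosing, 8-pt half-log series from 100 uM, 0.5% DMSO vehicle, duplicates. ABCC3 mRNA by TaqMan qRT-PCR, housekeeping-normalized; bidirectional curve fit vs DMSO.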

[13] = read-out: ABC Transporter (ABCB11), ABCB11 (gene 8647); experiment: LTEA_HepaRG_ABCB11: Life Technologies and Expression Analysis (LTEA) Assay for ABC Transporter (ABCB11) using HepaRG (AID 2283463)
Outline: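 HepaRG, 48 h exposure, 8-pt half-log CRC top 100 uM, 0.5% DMSO vehicle, duplicates. Readout: TaqMan qRT-PCR of ABCB11 mRNA, housekeeping-normalized (ACTB/GAPDH/POLR2A). Bidirectional fit vs DMSO baseline.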

[14] = read-out: ABC Transporter (ABCC2), ABCC2 (gene 1244); experiment: LTEA_HepaRG_ABCC2: Life Technologies and Expression Analysis (LTEA) Assay for ABC Transporter (ABCC2) using HepaRG (AID 2283464)
Outline: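 HepaRG, 48 h post-plating; serum-free induction medium; cpd 8-pt, 100 uM top, half-log, 0.5% DMSO, duplicate, 48 h. Readout: ABCC2 mRNA by qRT-PCR, norm. ACTB/GAPDH/POLR2A. Bidirectional fit vs DMSO baseline.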

[15] = read-out: Broad substrate specificity ATP-binding cassette transporter ABCG2 (Homo sapiens) (UniProt Q9UNQ0); experiment: LTEA_HepaRG_ABCG2: Life Technologies and Expression Analysis (LTEA) Assay for ABC Transporter (ABCG2) using HepaRG (AID 2283465)
Outline: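 HepaRG, 48 h exposure, 8-pt half-log series from 100 uM, 0.5% DMSO vehicle, duplicates. Readout: ABCG2 transcript by qRT-PCR (Fluidigm array), housekeeping-normalized; bidirectional curve fit relative to DMSO baseline.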

[16] = read-out: ATP-citrate lyase (ACLY), ACLY (gene 47); experiment: LTEA_HepaRG_ACLY: Life Technologies and Expression Analysis (LTEA) Assay for ATP-citrate lyase (ACLY) using HepaRG (AID 2283466)
Outline: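 qRT-PCR readout of ACLY transcript after 48 h chemical treatment of HepaRG cells; expression normalized to three housekeeping genes. Eight-point half-log series, highest 100 uM, 0.5% DMSO vehicle. Gain or loss fitted against DMSO baseline.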

[17] = read-out: Peroxisomal acyl-coenzyme A oxidase 1 (ACOX1) gene, ACOX1 (gene 51); experiment: LTEA_HepaRG_ACOX1: Life Technologies and Expression Analysis (LTEA) Assay for Peroxisomal acyl-coenzyme A oxidase 1 (ACOX1) gene using HepaRG (AID 2283467)
Outline: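 HepaRG, 48 h chemical exposure, 8-pt half-log series from 100 uM top, 0.5% DMSO vehicle, duplicates. Readout: ACOX1 mRNA by Fluidigm qRT-PCR, housekeeping-normalized; bidirectional fit vs DMSO baseline.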

[18] = read-out: Alkaline Phosphatase, Placental (ALPP) gene, ALPP (gene 250); experiment: LTEA_HepaRG_ALPP: Life Technologies and Expression Analysis (LTEA) Assay for Alkaline Phosphatase, Placental (ALPP) gene using HepaRG (AID 2283468)
Outline: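 HepaRG, 48 h plating then 48 h dosing, serum-free induction medium, 0.5% DMSO. 8 conc, half-log, max 100 uM, duplicates. Endpoint: ALPP transcript by qRT-PCR, housekeeping-normalized; gain or loss fitted vs DMSO.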

[19] = read-out: Bcl-2 (BAD) gene, BAD (gene 572); experiment: LTEA_HepaRG_BAD: Life Technologies and Expression Analysis (LTEA) Assay for Bcl-2 (BAD) gene using HepaRG (AID 2283469)
Outline: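 HepaRG, 48 h exposure, 8-pt half-log curve from 100 uM in 0.5% DMSO, duplicates. Readout: TaqMan qRT-PCR for BAD mRNA, housekeeping-normalised (ACTB/GAPDH/POLR2A); gain or loss fitted against DMSO baseline.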

Measured: outcome

Sequence of Broad substrate specificity ATP-binding cassette transporter ABCG2 (Homo sapiens) (Q9UNQ0 whole entry, looked up): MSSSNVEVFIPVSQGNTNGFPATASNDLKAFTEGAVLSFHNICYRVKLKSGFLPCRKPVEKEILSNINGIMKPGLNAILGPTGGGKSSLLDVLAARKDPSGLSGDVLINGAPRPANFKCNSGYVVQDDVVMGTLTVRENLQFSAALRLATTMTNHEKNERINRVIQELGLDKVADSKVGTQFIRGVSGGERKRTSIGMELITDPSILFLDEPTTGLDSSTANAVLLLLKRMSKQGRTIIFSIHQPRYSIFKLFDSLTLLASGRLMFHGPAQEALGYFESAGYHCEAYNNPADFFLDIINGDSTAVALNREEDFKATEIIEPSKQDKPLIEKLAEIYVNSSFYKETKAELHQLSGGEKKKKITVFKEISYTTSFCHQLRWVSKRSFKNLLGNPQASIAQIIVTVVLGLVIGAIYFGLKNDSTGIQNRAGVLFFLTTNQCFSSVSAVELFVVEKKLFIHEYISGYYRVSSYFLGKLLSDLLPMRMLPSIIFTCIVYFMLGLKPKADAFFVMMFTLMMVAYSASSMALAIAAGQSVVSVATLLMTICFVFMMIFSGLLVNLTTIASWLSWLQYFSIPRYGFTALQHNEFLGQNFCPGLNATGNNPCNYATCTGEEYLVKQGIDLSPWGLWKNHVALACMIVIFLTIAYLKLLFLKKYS

CS(=O)(=O)OCCCCOS(C)(=O)=O
inactive: all assays above

Reference: PubChem BioAssay (EPA / NIEHS)
